# The whole screen tested about 220,000 compounds, of which about 530 (0.24%) were called active. Many of the other results were omitted from the sample, so actives are more common in it than they were. Results with a measured potency or affinity are listed apart. A number with no mark means an inactive call. No stated cut-off is given here; in the data, active means inhibition above about 13%; inconclusive means no clear call, values can overlap the other calls; inactive means below that.
# Target: Bifunctional protein GlmU (Mycobacterium tuberculosis (strain ATCC 25618 / H37Rv)) (UniProt P9WMN3)
# Assay: inhibition of mycobacterial GlmU enzyme – biochemical, glucosamine-1-phosphate acetyltransferase (AID 1376);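 further: 0% = complete reaction with vehicle and 100% = reaction without substrate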
# Details: M. tuberculosis GlmU acetyltransferase enzyme assay; stronger effect = higher value;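 tested at 30 µM in the primary screen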
# Bifunctional protein GlmU (Mycobacterium tuberculosis (strain ATCC 25618 / H37Rv)), sequence (P9WMN3 whole entry, looked up): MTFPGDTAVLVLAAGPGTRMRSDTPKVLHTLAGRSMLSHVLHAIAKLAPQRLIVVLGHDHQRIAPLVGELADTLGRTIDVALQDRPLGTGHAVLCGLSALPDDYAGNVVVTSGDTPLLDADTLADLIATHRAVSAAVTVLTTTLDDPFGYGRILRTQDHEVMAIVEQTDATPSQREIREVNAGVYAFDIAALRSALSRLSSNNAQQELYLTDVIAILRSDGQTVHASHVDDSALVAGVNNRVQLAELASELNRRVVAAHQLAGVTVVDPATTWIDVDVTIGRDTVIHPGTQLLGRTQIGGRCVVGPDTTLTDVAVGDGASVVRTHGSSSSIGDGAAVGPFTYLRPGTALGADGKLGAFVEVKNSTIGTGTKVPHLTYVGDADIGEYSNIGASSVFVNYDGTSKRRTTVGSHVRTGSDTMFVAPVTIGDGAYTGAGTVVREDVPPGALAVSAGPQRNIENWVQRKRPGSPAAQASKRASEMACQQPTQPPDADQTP
row,SMILES,inhibition
1,CCC(C)(C(=O)NC1CCCCC1)N(C(=O)c1ccccn1)c1ccccc1 (stereo not given),2.61%
2,O=c1c2ccccc2nc(N2CCCC2)n1-c1ccc(Cl)cc1,3.51%
3,CCOc1ccc(Nc2nc3ccccc3c(=O)s2)cc1,13.8% (active)
4,Cc1c(Br)c(=O)oc2c(C)c(O)ccc12,-1.97%
5,COc1ccc(-c2ccc(-c3noc(-c4cccc(OC)c4)n3)c(OC)n2)cc1,14% (active)
6,CCOC(=O)/C(C#N)=C/Nc1ccccc1OC,1.82%
7,COc1ccc(C2CC(c3ccccc3)=NN2C(=O)c2cccs2)cc1 (stereo not given),0.55%
8,O=C(O)c1ccc(NS(=O)(=O)c2ccc3c(c2)C2C=CCC2C(c2ccccc2F)N3)cc1 (stereo not given),25.9%
9,COc1ccc(/C=C2\CCc3c2nc2ccccc2c3C(=O)O)cc1OC,-1.01%
10,COc1ccc(C(=O)N2CCCC(c3nc(-c4cccs4)no3)C2)cc1 (stereo not given),-2.88%
11,O=C(c1ccccc1)N1CCN(c2ccc([N+](=O)[O-])c(NCc3cccnc3)c2)CC1,-14.7%
12,COC(=O)c1c(NC(=O)c2nc3ccccc3s2)sc2c1CCN(C(C)=O)C2,-1.93%
13,COc1ccc(S(=O)(=O)N2CCOCC2)cc1NC(=O)COC(=O)c1ccc(C)s1,0.67%
14,Cc1ccc(NC(=O)CN2C(=O)N/C(=C/c3cc(C)n(-c4cccc(C(=O)O)c4)c3C)C2=O)cc1,14.9% (active)
15,COc1ccc(Cl)cc1S(=O)(=O)NC1CC(C)(C)NC(C)(C)C1,4.3%
16,CCOc1ccccc1NC(=S)N(CCOC)C1CCN(C(C)=O)CC1,1.9%
17,O=C(c1coc(=O)c(Br)c1)N1CCC(C(O)(c2ccccc2)c2ccccc2)CC1,-1.06%
18,O=C(O)c1ccc(-n2cccc2/C=C2/NC(=O)N(c3ccccc3)C2=O)cc1,14.4% (active)
19,O=C(O)CCSc1nc2ccccc2s1,13.3% (active)
20,COc1ccc(OC)c(NC(=O)NC2(C(F)(F)F)Oc3ccccc3O2)c1,-3.98%
21,Oc1ccc(N=Nc2c(O)ccc3ccccc23)cc1,0.98%
22,CCc1c(C)sc(NC(=O)OC)c1C(=O)N1CCOCC1,2.3%
23,CC(C)Oc1ccc(C2CCC(=O)NC2=O)cc1 (stereo not given),13.8% (active)
24,COc1ccc(OC)c(-c2oc3ccccc3c(=O)c2O)c1,0.78%
25,Cc1ccc(N2C(=O)C(Cc3ccc(O)cc3)NC2=S)cc1C (stereo not given),-4.47%

row,SMILES,inhibition
1,CSc1ccc(C(=O)C2CCCN(Cc3cnc(SC)nc3)C2)cc1 (stereo not given),-1.56%
2,COc1ccc(NCC(=O)Nc2ccc(C#N)cc2)cc1Cl,1.17%
3,COc1ccc(-c2ccc(-c3noc(-c4ccco4)n3)c(OC)n2)cc1,1.18%
4,CC(=O)c1ccc2c(c1)C1C(Cl)C(Sc3ccccc3[N+](=O)[O-])CC1C(c1ccccc1)N2 (stereo not given),8.36%
5,COc1cccc(C2=NN(C(=O)c3ccco3)C(O)(C(F)(F)F)C2)c1 (stereo not given),3.28%
6,C/C=C(\C)C(=O)Nc1cccc(C2=NOC3(C2)C[C@H](C(N)=O)N(C(=O)C(c2ccccc2)c2ccccc2)C3)c1 (stereo not given in full),4.35%
7,Cc1cc2nc(-c3ccc(SCc4ccc(C#N)cc4)nc3)[nH]c2cc1C,0.22%
8,CCCn1c(SCc2ccon2)nc2ccccc2c1=O,1.08%
9,CC1CCN(c2nncc3ccccc23)CC1,31.2% (active)
10,C(=N\Nc1ncnc2ccccc12)/c1ccccc1,4.18%
11,Cc1ccc(SC(C)c2nc(-c3ccccc3)no2)cc1 (stereo not given),14.3% (active)
12,Cc1cccc(-n2c(C)cc(/C=C3/C(=N)N4C(c5ccccc5)=CSC4=NC3=O)c2C)c1,1.75%
13,O=C1CSC(=S)N1/N=C/c1ccc(Cl)c([N+](=O)[O-])c1,4.42%
14,C/C(=N/NS(=O)(=O)c1ccc(C)cc1)[C@H]1C[C@@H]1c1ccccc1,1.42%
15,COc1ccc(N(CC2CO2)S(=O)(=O)c2ccccc2)cc1 (stereo not given),3.63%
16,CCn1c(SCC(=O)N2CCc3ccccc32)nnc1-c1c[nH]c2ccccc12,6.94%
17,O=C1CCC/C(=N\NC(=O)c2ccc(CSc3cccc4cccnc34)cc2)C1,4.6%
18,Cc1ccc(-n2ncc(C(=O)NCc3ccc4c(c3)OCO4)c2NC(=O)c2ccco2)cc1C,6.03%
19,O=C(c1ccccc1)c1ccccc1C(=O)N1CCOCC1,-1.73%
20,Cc1ccc(C2=NC(=O)/C(=C/c3cc(O)c(O)c(Br)c3)S2)cc1,17.7% (active)
21,COc1ccc(C(=O)Nc2cc(C(F)(F)F)ccc2Cl)cc1OC,48.9% (active)
22,COc1ccc(C(=O)N2CCOCC2)cc1Br,-2.45%
23,O=C(CN(Cc1ccccc1)S(=O)(=O)c1ccccc1)N/N=C/c1ccccc1C(=O)O,1.89%
24,O=C(O)c1cc(-c2ccc(/C=C3\NC(=O)N(c4ccc(Cl)cc4)C3=O)o2)ccc1Cl,27% (active)
25,Cc1ccc(S(=O)(=O)N2CCCOC2CNC(=O)C(=O)NC2CCCCC2)cc1 (stereo not given),-5.78%
